GIRK2 activator: Activators of human GIRK2-containing channels | HEK293 GIRK2/NPY4 cells, thallium flux fluorescence | activation (% efficacy), % for hits at 37.5 µM | 34,000 tested, under 10 active | P48051 | AID 1259324;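 active = primary screen hit, no activity in plain HEK293 cells, and in GIRK2-only cells above 5% efficacy rising with concentration; inactive = the rest, including fluorescent compounds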;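 note: efficacy is normalized control-subtracted fluorescence 15 s after thallium addition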
Target sequence (P48051 whole entry, looked up): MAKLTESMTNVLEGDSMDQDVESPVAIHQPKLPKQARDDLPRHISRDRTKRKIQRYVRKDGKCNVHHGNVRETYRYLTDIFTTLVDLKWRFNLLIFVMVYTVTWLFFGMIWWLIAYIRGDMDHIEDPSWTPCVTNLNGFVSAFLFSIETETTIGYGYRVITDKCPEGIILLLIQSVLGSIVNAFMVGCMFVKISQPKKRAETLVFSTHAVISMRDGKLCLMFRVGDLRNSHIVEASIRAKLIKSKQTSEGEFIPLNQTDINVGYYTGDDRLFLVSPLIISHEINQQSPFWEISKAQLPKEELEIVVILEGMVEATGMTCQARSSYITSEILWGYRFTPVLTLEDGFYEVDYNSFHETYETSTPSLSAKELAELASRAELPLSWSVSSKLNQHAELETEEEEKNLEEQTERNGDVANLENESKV
AMPAR-TARP mod: modulators of AMPA receptor GluA2-stargazin complexes; O88602+P19491; HEK293 GluA2+stargazin, membrane potential dye (FDSS), glutamate EC50; hits were called plate by plate, in both directions; calls only at 30 µM; 40,000 tested, 3.5% active;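 active = any of four per-well response measures lying three or more SD from its plate-wide compound average, in either direction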
The depositor's hits bear a star; i = inactive; x = no result shown; + = active, no number; [ ] = another dose, or the depositor's remark. Many of the other results were omitted from the sample, so hits are more common in it than they were.

SMILES	GIRK2 activator	AMPAR-TARP mod
O=C(Nc1cc(-c2ccccc2)nn1CCO)c1ccc(Cl)s1	i	+
CCCC(=O)N(CCN1CCOCC1)c1nc2c(OC)ccc(OC)c2s1	x	+
CSc1ccccc1NC(=O)c1ccc(=O)n(Cc2cc(C)ccc2C)c1	i	+
Cc1cc(C)cc(C(=O)N2c3ccccc3CC2C(N)=O)c1 (stereo not given)	i	i
COCc1cc(=O)[nH]c2cc(NC(=O)c3ccccc3Cl)ccc12	i	x
O=C(CSc1nnnn1-c1ccc2ccccc2c1)Nc1ccccc1	i	i
COc1cc(OC)cc(C(=O)Nc2ccc(N3CCCC3=O)cc2)c1	i	i
Cn1nc(CNC(=O)CCS(=O)(=O)c2ccccc2)c2ccccc2c1=O	i	i
Cc1cc(NC(=O)c2ccc(S(=O)(=O)N3CCc4ccccc4C3)cc2)n(C(C)C)n1	i	x
Cc1cc(C)n(-c2cc(C(C)C)nc3c(-c4ccccc4)c(C)nn23)n1	i	+
Cc1c(NC(=S)NC(=O)c2ccccc2Cl)c(=O)n(-c2ccccc2)n1C	i	i
CC1(C)CC2CC(C)(CN2Cc2c(O)ccc3ccccc23)C1 (stereo not given)	x	+
O=C(NCc1ccccc1)C(=O)NCC1CCN(Cc2ccco2)CC1	i	i
Cc1cc(NC(=O)CSc2nc(=O)n(N3CCN(C)CC3)c3c2CCC3)no1	i	+
CCCS(=O)(=O)N1CCN=C1SCc1ccccc1Cl	x	i
CCCC(=O)N(CCN1CCOCC1)c1nc2cc(OC)ccc2s1	i	+
CCOC(=O)N1CCc2nc(NC(C)=O)sc2C1	i	i
CS(=O)(=O)c1ccc(S(=O)CC(=O)Oc2ccc(Br)cc2)c([N+](=O)[O-])c1 (stereo not given)	x	i
Cc1ccc(S(=O)(=O)N2CCCc3cc(NS(=O)(=O)c4ccc(Cl)cc4)ccc32)cc1	x	i
O=C1CC(c2nc3ccccc3n2Cc2ccccc2)CN1Cc1ccccc1 (stereo not given)	x	+
O=C(c1cnn(-c2ccccc2)n1)N1CCN(c2ccc(-c3ccco3)nn2)CC1	i	i
O=C(Cc1csc(SCC(=O)c2ccc3c(c2)OCO3)n1)NCCC1=CCCCC1	i	x
COc1ccc(S(=O)(=O)NCC(O)c2ccc(C(F)(F)F)cc2)c(C)c1 (stereo not given)	i	+
COc1cc(OC)cc(C(=O)Nc2nnc(-c3ccc(OC)c(OC)c3)o2)c1	i	+
CC1(C)CS(=O)(=O)N(c2ccc(Cl)c(C(=O)NCc3cccnc3)c2)C1=O	i	i
SMILES	GIRK2 activator	AMPAR-TARP mod
CC1CCN(CC(O)COCCOc2ccc(Br)cc2)CC1 (stereo not given)	i	+
COCc1c(C(=O)Nc2ccc(NC(C)=O)cc2)nnn1-c1cc(C)cc(C)c1	i	i
CSc1ncccc1C(=O)N1CCC(CNC(=O)c2ccccc2Br)CC1	i	i
COc1cc(C(C)=O)ccc1OCC(=O)Nc1ccc(-c2cn3ccsc3n2)cc1	i	i
CC(C)N1CCc2c(sc(NC(=O)c3ccc([N+](=O)[O-])cc3)c2-c2nc3ccccc3s2)C1	x	+
COc1ccc(N2C(=O)CN(CCc3ccccc3OC)C3CS(=O)(=O)CC32)cc1 (stereo not given)	i	i
O=C(c1ccc(Br)s1)N(CCN1CCOCC1)c1nc2ccccc2s1	i	i
Cc1cc(C(=O)NCC2CCN(C(=O)c3cc4ccccc4o3)CC2)c(C)o1	i	i
COc1cccc(C(=O)Nc2ccc(-n3c(C)nc4ncccc4c3=O)cc2)c1	x	i
N=c1sc(/C=C2\C=Nc3ccccc32)c(O)n1-c1nccs1	x	+
COc1ccc(S(=O)(=O)N2CCCCC2CC(=O)NCc2ccccc2Cl)cc1 (stereo not given)	x	+
CCc1nc2sc3c(c2c2nncn12)CCC3	i	+
O=C(NCC1CCN(C(=O)c2ccccc2F)CC1)c1ccc(Cl)s1	i	i
O=C(NCC1CCN(C(=O)c2cc3ccccc3o2)CC1)c1ccc(Cl)s1	i	+
CC1Cc2cc(-c3cc(CC(=O)NCc4cc(-c5cccs5)on4)no3)ccc2O1 (stereo not given)	i	i
COc1ccc2nc(N(CCN3CCOCC3)C(=O)c3ccc4c(c3)OCCO4)sc2c1	x	+
COc1ccc([N+](=O)[O-])cc1NC(=O)c1ccccc1NS(=O)(=O)c1ccccc1	i	i
CCc1ccc(C2=NN(c3ccc(S(N)(=O)=O)cc3)C(c3ccc(O)cc3)C2)cc1 (stereo not given)	i	i
COC(=O)c1sccc1S(=O)(=O)N(CC(=O)Nc1ccccc1)c1ccccc1	i	i
O=C(NCCN1CCN(C(=O)C2c3ccccc3Oc3ccccc32)CC1)c1ccsc1	i	i
CCOC(=O)c1c(NC(=O)c2ccn(C)n2)sc2c1CCN(C(C)=O)C2	i	+
Cc1noc(C)c1S(=O)(=O)NC1(c2nc(-c3cnccn3)no2)CCCCC1	i	i
COc1ccc(-c2nnc(NC(=O)CCc3ccccc3)o2)cc1OC	i	i
Cc1cccc(C)c1NC(=O)COc1ccc2c(C)cc(=O)oc2c1C	x	i
O=C(c1ccccc1C(F)(F)F)N1CCC(Cn2cccn2)CC1	i	+
SMILES	GIRK2 activator	AMPAR-TARP mod
COc1cc(/C=C/c2ccc3cccc(O)c3n2)cc(Br)c1O	x	+
COc1ccc(N2CCN(C(=O)c3ccc(S(=O)(=O)N4CCCC4)cc3)CC2)nn1	i	x
NC(=O)c1ccc(NC(=O)CCc2csc(NS(=O)(=O)c3ccccc3)n2)cc1	i	+
COc1ccc(NC(=O)c2ccc(Cl)c(N3C(=O)CCS3(=O)=O)c2)c(OC)c1	i	i
O=C(c1ccc([N+](=O)[O-])cc1)N(Cc1ccncc1)c1nc2ccc(F)cc2s1	i	+
N#Cc1c(NC(=O)c2cc3ccccc3o2)sc2c1CCN(Cc1ccccc1)C2	x	+
O=C(Nc1cccc(C(F)(F)F)c1)C1CCCN(C(=O)Nc2cccs2)C1 (stereo not given)	i	+
O=C(CN1CCN(C2c3ccccc3-c3ccccc32)CC1)Nc1cccc(F)c1	x	i
CCNC(=O)CSc1nc(-c2ccccc2)c(NC(=O)CCc2ccc(OC)cc2)s1	i	i
CCc1cnc2c(c1NCc1ccco1)c(=O)n(C)c(=O)n2C	x	i
Cc1nc(C)c(C(=O)NCCn2ncc3c(N4CCOCC4)ncnc32)s1	x	i
O=C(Nc1cccc([N+](=O)[O-])c1)C(=O)N1CCN(c2cccc(Cl)c2)CC1	x	+
N#C/C(=C\N1CCN(Cc2ccc3c(c2)OCO3)CC1)C(=O)NCc1ccccc1	i	i
CCCCNC(=O)Cn1cnc(-c2ccc(Cl)cc2)cc1=O	i	x
Cc1ccc(NC(=O)C2CCCN(c3ccc(-n4cccn4)nn3)C2)cc1F (stereo not given)	i	i
O=C(/C=C/c1ccccc1Cl)Nc1ccc2c(c1)C(=O)N1CCCCC1CCO2 (stereo not given)	i	i
COc1ccc(C(=O)Nc2sc3c(c2-c2nc4ccccc4s2)CCN(C)C3)cc1	x	i
CCOC(=O)c1c(NC(=O)COc2ccc(Cl)cc2)sc2c1CCN(Cc1ccccc1)C2	x	+
O=C(c1ccc(=O)n(Cc2ccccc2Cl)c1)N1CCCc2ccccc21	i	i
CCOc1ccc(NC(=O)C23CC4CCC(CC(C4)C2)C3)cc1	x	+

Screening data (PubChem)
